Measured values published in PMC5540273 (PLoS ONE, 2017).

Tests used:
Details in all cases: concentration: 1 μM, replicates: in singlicate; n = 1
BRSK1 = test system: BRSK1
BRSK2 = test system: BRSK2
BTK = test system: BTK
BUB1 = test system: BUB1
CAMK1B = test system: CAMK1B
CAMK1D = test system: CAMK1D
CAMK1G = test system: CAMK1G
CAMK1 = test system: CAMK1
CAMK2A = test system: CAMK2A
CAMK2B = test system: CAMK2B
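Also: KINOMEscan kinase panel screen.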

## O=C(c1ccc(-c2cc(-c3c[nH]nc3-c3ccccn3)ccn2)cc1)N1CCCC1 [GW792479]
BRSK1
  %Inh: 0%
BRSK2
  %Inh: 2%
BTK
  %Inh: 24%
BUB1
  %Inh: 20%
CAMK1B
  %Inh: 0%
CAMK1D
  %Inh: 30%
CAMK1G
  %Inh: 0%
CAMK1
  %Inh: 32%
CAMK2A
  %Inh: 1%
CAMK2B
  %Inh: 5%

## COc1ccc(NC(=O)Nc2ccc(C)c(-c3ccc(C(=O)Nc4ccncc4)cc3)c2)cc1 [GSK1398475]
BRSK1
  %Inh: 0%
BRSK2
  %Inh: 0%
BTK
  %Inh: 0%
BUB1
  %Inh: 28%
CAMK1B
  %Inh: 1%
CAMK1D
  %Inh: 3%
CAMK1G
  %Inh: 0%
CAMK1
  %Inh: 4%
CAMK2A
  %Inh: 0%
CAMK2B
  %Inh: 0%

## CCc1nc(-c2cccc(C)c2)c(-c2ccnc(NC(=O)c3ccccc3)c2)s1
BRSK1
  %Inh: 0%
BRSK2
  %Inh: 17%
BTK
  %Inh: 42%
BUB1
  %Inh: 17%
CAMK1B
  %Inh: 0%
CAMK1D
  %Inh: 7%
CAMK1G
  %Inh: 0%
CAMK1
  %Inh: 13%
CAMK2A
  %Inh: 4%
CAMK2B
  %Inh: 0%

## Fc1ccc(-c2ncn(CCCNCc3ccccc3)c2-c2ccncc2)cc1
BRSK1
  %Inh: 0%
BRSK2
  %Inh: 0%
BTK
  %Inh: 0%
BUB1
  %Inh: 12%
CAMK1B
  %Inh: 0%
CAMK1D
  %Inh: 4%
CAMK1G
  %Inh: 0%
CAMK1
  %Inh: 2%
CAMK2A
  %Inh: 21%
CAMK2B
  %Inh: 6%
